High-throughput results deposited in PubChem BioAssay by National Center for Advancing Translational Sciences (NCATS).
D2 ag-1: activates the human D2 dopamine receptor; P14416; activation, % at 2 µM; 340,000 compounds, 0.53% hits; HEK293 T-REx D2 cells, calcium flux agonist mode; AID 485358;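 active means activation over 3 SD above normal in the single-dose calcium agonist read, cut at about 30% in these data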; further: 0% is about no effect
Target sequence (P14416 whole entry, looked up): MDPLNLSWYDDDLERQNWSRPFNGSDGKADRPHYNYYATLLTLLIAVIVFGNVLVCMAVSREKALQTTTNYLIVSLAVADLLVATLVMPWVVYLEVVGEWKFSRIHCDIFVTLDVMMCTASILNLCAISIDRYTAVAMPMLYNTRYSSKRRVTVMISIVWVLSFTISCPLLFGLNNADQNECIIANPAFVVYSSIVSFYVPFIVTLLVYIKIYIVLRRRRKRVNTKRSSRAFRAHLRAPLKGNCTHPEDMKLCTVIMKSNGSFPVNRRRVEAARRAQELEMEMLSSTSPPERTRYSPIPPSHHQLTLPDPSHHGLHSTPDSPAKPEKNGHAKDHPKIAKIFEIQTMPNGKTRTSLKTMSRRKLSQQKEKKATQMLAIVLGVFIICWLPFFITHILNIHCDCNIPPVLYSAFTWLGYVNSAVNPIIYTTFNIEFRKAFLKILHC
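Agonism is scored from calcium flux in a force-coupled, inducible HEK293 cell line expressing D2, read kinetically for 180 s after compound addition against dopamine controls.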
D2 PAM-1: positive allosteric modulators of human D2 dopamine receptor; P14416; DiscoveRx D2 beta-arrestin cells, luminescence, 90 min; 100% = 57 uM dopamine signal; potentiation, % (test concentration not listed); 360,000 compounds, 0.23% hits; in the data active means potentiation above about 50%; inconclusive means mostly about 30% to 49%
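PathHunter D2 cells, attached overnight at 37 deg C, received compound in DMSO plus dopamine at EC20 (50 nM final) for 90 min at 37 deg C. Beta-arrestin recruitment was read as luminescence after 1 h with detection reagent at ambient temperature.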
D2 ag-2: activates the human D2 dopamine receptor; P14416; DiscoveRx PathHunter D2 beta-arrestin, luminescence, 90 min; 100% = 57 uM dopamine signal; activation, % (no concentration beside the values); 360,000 compounds, 0.084% hits; in the data active means activation above about 40%; inconclusive means between about 15% and that limit
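Agonist mode: compounds alone added to overnight-plated D2 PathHunter cells for 90 min at 37 C, with 57 uM final dopamine (EC100) defining full response. Beta-arrestin recruitment detected by chemiluminescent reagent, read after 1 h at ambient temperature.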
D2 PAM-2: positive allosteric modulators of human D2 dopamine receptor; P14416; HEK293 T-REx D2, calcium flux, EC20 dopamine potentiation; potentiation, % at 10 µM; 340,000 compounds, 0.34% hits;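 active means potentiation over 3 SD above the plate norm, cut at about 30% in these data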; further: 0% is about no effect
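Potentiation of an EC20 dopamine calcium response measured kinetically over 180 s, after a preceding 180 s compound-only read flagging agonists. Cells: inducible Hek293 Trex D2 line, 4000/well, cultured overnight at 30 C before dye loading.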
D2 antag: antagonists of human D2 dopamine receptor | HEK293 TREx D2 cells, calcium flux, dopamine EC80 | inhibition, % at 10 µM | 340,000 compounds, 2% hits | AID 485344; in the data active means inhibition above about 30%; inactive means below that, where a call was filed; further: 0% is about no effect
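Tetracycline-induced HEK293 T-REx cells expressing D2 force-coupled to calcium signalling were dye-loaded, exposed to compound for 180 s, then challenged with an EC80 of dopamine; calcium flux was followed kinetically for a further 180 s.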
Numbers without * were called inactive; u = inconclusive; x = no result given. Hits are enriched below; roughly 2.4% of the tested compounds scored in any of these assays.

SMILES | D2 ag-1 | D2 PAM-1 | D2 ag-2 | D2 PAM-2 | D2 antag
CC(=O)c1c(C)[nH]c(C(=O)N(C)CC(=O)Nc2ccc(Cl)c(C(F)(F)F)c2)c1C | 0.2 | -20.7 | -2.3 | -19.3 | 39.3*
COc1ccccc1CNC(=O)CCC(=O)N1CC(C)Sc2ccccc21 (stereo not drawn) | -0.1 | -10.5 | -9.5 | -6.7 | 31.7*
O=C(Nc1nnc(-c2ccccc2Cl)o1)c1nc2ccccc2s1 | 39.1* | -7.3 | -2.6 | -16.5 | 7.7
Nc1cc([N+](=O)[O-])ccc1Nc1ccccc1 | 0.1 | -7.3 | -7.5 | 16.0 | 2.4
CCCOc1ccc(NC(=O)CC2C(=O)N(c3ccc(Cl)cc3)C(=O)N2CCc2ccncc2)cc1 (stereo not drawn) | -0.1 | x | x | x | x
O=C1c2ccccc2S(=O)(=O)c2cc(C(=O)N(c3ccccn3)c3ccccn3)ccc21 | 36.8* | u | 6.0 | 17.3 | 22.2
COc1ccc(CCNC(=O)c2cc(=O)c3cc(C)c(C)cc3o2)cc1OC | -0.6 | x | x | -2.6 | x
C=CCNc1nc(NCCN2CCOCC2)nc(N2CCOCC2)n1 | 0.0 | -15.7 | -0.4 | 13.5 | -0.2
COc1ccc(/C=N/NC(=O)COc2ccccc2-c2ccccc2)cc1 | 0.4 | 2.2 | -2.8 | 5.6 | 39.5*
Cc1c(/C=N\NC(=O)C2COc3ccc(C(C)(C)C)cc3O2)c2ccccc2n1C (stereo not drawn) | 1.2 | 118.0* | 44.8* | -9.7 | 58.0*
c1ccc(CN2CCN(CCOCCOc3cccc4ccccc34)CC2)cc1 | 1.5 | -6.4 | 0.6 | -23.8 | -4.8
CC(C)(C)NC(=O)NC(=O)CN1CCc2ccccc21 | -0.8 | 1.0 | -2.6 | 6.2 | 0.1
N#CC1=C(N)Oc2ccccc2C12C(=O)Nc1n[nH]c(-c3ccccc3)c12 (stereo not drawn) | -0.7 | 22.4 | 8.1 | 1.5 | -2.2
COc1cccc(C(NC(C)=O)c2nc(-c3ccccc3C)cs2)c1 (stereo not drawn) | x | -3.0 | 77.5* | x | x
COCCNC(=O)CNC(=O)c1nn(-c2ccc(OC)c(Cl)c2)c(=O)c2ccccc12 | 0.0 | -3.7 | -4.3 | 4.6 | 18.3
CCOc1cc(/C=C2\COc3ccccc3C2=O)cc(Br)c1OCC(=O)N(C)C | 10.6 | -5.4 | -1.1 | -1.0 | 44.5*
COc1cc(/C=C2\SC(=Nc3ccc(Cl)c(C(=O)O)c3)NC2=O)c(Br)c(Br)c1O | 87.0* | -0.7 | -3.9 | -0.8 | 37.0*
CC1=C(C(=O)OCc2ccccc2)C(c2ccccc2)NC(=O)N1 (stereo not drawn) | -0.1 | 52.6* | 13.9 | 5.0 | 3.3
O=C(O)c1ccccc1SCC(=O)N1c2ccccc2Sc2ccccc21 | -1.2 | 61.6* | u | -4.4 | -6.3
O=C1CN(C(=O)COC(=O)c2cccs2)c2ccccc2N1 | -1.0 | -0.5 | -5.3 | 16.0 | 16.4
CCN(CC)CCN(C(=O)c1ccc2c(c1)CCCC2)c1nc2ccc(F)cc2s1 | -0.5 | -18.0 | 1.8 | -15.9 | 16.6
CC(=O)c1cccc(Nc2cc(C)nc3nc(-c4ccccc4C)nn23)c1 | 0.6 | x | x | -2.6 | x
CCCCC(Sc1nc(N)c(NC(=O)c2ccc(OCC)cc2)c(=O)[nH]1)C(=O)O (stereo not drawn) | 0.1 | -5.0 | -2.2 | 31.2* | -6.5
Cn1c(NCCc2ccccc2)cc(=O)n(C)c1=O | 0.8 | 0.4 | 0.5 | -3.2 | 0.0
Cc1nn(C(C)C(=O)N2CCN(c3ccc(F)cc3)CC2)c(=O)c2c1sc1ccccc12 (stereo not drawn) | -1.6 | x | x | 5.5 | x
SMILES | D2 ag-1 | D2 PAM-1 | D2 ag-2 | D2 PAM-2 | D2 antag
CC1CN(CCCCOc2ccc(Cl)c3ccccc23)CC(C)O1 (stereo not drawn) | -2.5 | -12.2 | -0.1 | -23.8 | 58.3*
CC(NC(=O)c1cccc(NC(=O)c2nsc3ccccc23)c1)c1ccccc1 (stereo not drawn) | 0.6 | x | x | -8.1 | x
CN1CCC(OC(c2ccccc2)c2ccccc2)CC1 | -1.6 | -24.7 | -2.9 | -22.1 | -16.6
O=C(/C=C/c1ccc(OC(F)F)cc1)OCC(=O)N1CCC(c2ccccc2)=N1 | 3.0 | 3.1 | -0.6 | -4.3 | 38.6*
Cc1ccc(C)c(NC(=O)CSc2ccc(S(=O)(=O)N3CCCC3)cn2)c1 | -0.3 | -8.5 | 3.1 | -10.5 | 39.1*
O=[N+]([O-])c1cc(-c2nc(-c3ccncc3)no2)ccc1Cl | 0.7 | -0.9 | 1.8 | 4.3 | 18.4
CN1c2ccccc2C(C)(C)C12C=Nc1c(ccc3ccccc13)O2 (stereo not drawn) | -0.1 | 87.3* | u | 0.9 | 34.4*
O=C(Cn1cc([N+](=O)[O-])cn1)N1CCc2ccccc21 | 0.5 | -7.0 | -2.3 | -4.8 | -5.7
O=C(COc1ccccc1)N/N=C/c1sc(=O)n(Cc2cccc(C(=O)O)c2)c1Cl | 0.2 | -3.7 | 3.3 | -4.5 | 44.4*
CCOc1ccc2c(c1)c(=O)c(C(=O)c1ccc(CC)cc1)cn2CC(=O)Nc1ccc2c(c1)OCCO2 | -0.3 | x | x | 17.1 | x
